# High-throughput results deposited in PubChem by Buhrlage Lab, Dana-Farber Cancer Institute and Novartis Institutes for BioMedical Research (Cambridge, Mass).
# USP8 inh = inhibitors of human USP8 deubiquitinase | P40818 | purified USP8, Ub-rhodamine cleavage fluorescence, 30 min | inhibition, % at 20 µM | 4.2% of 47,000 active | AID 1645853
# USP7 block = inhibitors of human USP7 deubiquitinase; 0.3% of 47,000 active; purified USP7, Ub-rhodamine cleavage fluorescence; inhibition, % at 20 µM; AID 1645854; Q93009
# USP10 inh = human USP10 deubiquitinase inhibition; purified USP10, Ub-rhodamine fluorescence, 60 min; inhibition, % at 20 µM; 1.1% of 47,000 active
# OTUD3 inh = human OTUD3 deubiquitinase inhibition. Q5T2D3. purified OTUD3, Ub-rhodamine fluorescence, 2 h. inhibition, % at 25 µM. 0.7% of 47,000 active. AID 1645858
# UCHL1 block = inhibitors of human UCHL1 deubiquitinase; P09936; purified UCHL1, Ub-rhodamine cleavage fluorescence; inhibition, % at 20 µM; 0.2% of 47,000 active; AID 1645859
# * marks the source's active call; other numbers are inactive results; x = no result given. Only some compounds are listed: those with a hit (about 5% of all), similar ones and a draw of the others. Rule as the data show it: active = inhibition above about 30%; inactive = the rest.
SMILES,USP8 inh,USP7 block,USP10 inh,OTUD3 inh,UCHL1 block
O=C1c2ccccc2NC2(C(=O)Nc3ccc(Br)cc32)N1c1ccccc1 (stereo not drawn),32.9*,-7.4,6.0,76.3*,5.7
COc1ccc(C(=O)Nc2ccccc2C(=O)NC(Cc2ccc(O)cc2)C(=O)NNC(=O)Cc2ccc(OC)c(OC)c2)cc1 (stereo not drawn),8.4,4.8,66.6*,-2.1,2.8
Cc1cccc2nc(C(=O)Nc3cccc(C(N)=O)c3)cn12,17.2,4.5,-2.6,3.4,1.4
CCN(CC)c1ccc(NC(=O)c2cc(=O)[nH]c3ccccc23)cc1,16.5,2.7,-2.2,-8.5,-0.6
O=C(c1cnc(-c2ccc(F)cc2)nc1-c1ccncc1)N1CCC2(CC1)OCCO2,-1.7,-2.5,-2.9,-11.6,-0.3
Oc1ccc(-c2nc3cnccn3c2NCCc2ccccc2)c(O)c1,-247.6,-25.2,-12.4,-173.6,-24.3
O=C(Nc1ccc(O)cc1)c1cccn2c(-c3ccccc3F)nnc12,56.4*,1.5,-0.9,0.0,3.4
Cc1nc2ccccc2n1CCNC(=O)c1ccc(C#N)cc1,-13.4,-2.1,0.7,-3.4,-0.6
CCOc1ccc2cc3c(nc2c1)OC(=O)N(Cc1ccc(OC)cc1)C3,77.3*,14.4,18.9,20.9,4.3
O=c1cc(Cc2ccccc2)nc2c(-c3ccccc3)c(COc3ccccc3)[nH]n12,-6.1,52.1*,61.9*,23.0,10.1
Cc1c(Cl)cccc1NC(=O)C1CCCN(c2nnc(-n3cccc3)s2)C1 (stereo not drawn),59.9*,5.7,13.1,-12.5,1.8
Cc1oc2ccc(NS(=O)(=O)c3ccc(F)cc3)cc2c1C(=O)OCc1ccccc1,8.7,12.5,20.3,6.9,7.3
Cc1ccc(NC(=O)Nc2ccc(C)n(CC(=O)Nc3ccccc3)c2=O)cc1,44.9*,20.5,39.1*,4.0,2.2
Cc1ccc(C)c(Nc2nc(NCc3ccccc3)c3ccccc3n2)c1,22.2,9.8,15.3,32.9*,10.5
O=C(Nc1cccc(C(F)(F)F)c1)c1ccc2c(c1)SC1=NS(=O)(=O)CCN12,0.0,-1.9,3.3,-0.2,-0.9
Clc1ccccc1CN1CCC(c2nnc(-c3cccnc3)o2)CC1,-0.1,-0.5,0.4,-2.8,-1.7
Cc1ccccc1-c1noc(-c2cn(Cc3ccc(NC(=O)Cc4ccccc4)cc3)cn2)n1,37.5*,-2.4,14.6,6.2,0.2
Cc1ccc(CNC(=O)c2ccc(N3C(=O)[C@@H]4Cc5ccccc5CN4C3=O)cc2)cc1,5.2,4.4,14.0,11.0,5.6
Cn1cc(-c2nc(C(=O)Nc3ccc(C#N)cc3)cs2)c2cccnc21,85.5*,9.6,13.9,-57.7,2.4
CC(Oc1ccc(F)cc1)c1nnc(C2(c3cccc(C(F)(F)F)c3)CCOCC2)o1 (stereo not drawn),20.4,-107.7,5.2,13.0,5.4
COc1ccc(C2Nc3ccccc3C(=O)N2c2ccc3c(c2)OCO3)cc1O (stereo not drawn),56.6*,-2.4,-0.6,9.7,3.1
Cc1nc(C2CN(Cc3ccc4c(c3)OCCO4)CCO2)cc(=O)[nH]1 (stereo not drawn),4.4,-0.6,1.4,10.6,-0.6
O=C(NCc1ccc2c(c1)OCO2)c1nc(CS(=O)(=O)c2ccccc2)no1,0.8,-2.3,-0.1,-2.3,1.0
CC(NC(=O)c1ccccc1)c1nc2ccccc2n1CC(=O)Nc1ccc(OC(F)(F)F)cc1 (stereo not drawn),33.4*,9.2,14.3,4.6,4.3
Cc1nc(CNC(=O)c2ccc(-c3noc(C4CC4)n3)cc2)no1,-3.1,-0.1,0.1,-3.9,-0.2
SMILES,USP8 inh,USP7 block,USP10 inh,OTUD3 inh,UCHL1 block
CC(C)(C)NC(=O)CN1CCC2(CC1)Nc1ccccc1C1=NCCN12,-9.2,2.4,-6.6,-6.0,0.1
O=c1c2ccccc2n(Cc2ccccc2)c(=O)n1Cc1nc(-c2ccccc2)no1,17.0,11.4,11.6,19.7,0.8
COc1ccc(NC(=O)CC(=O)c2ccc([N+](=O)[O-])cc2)cc1S(=O)(=O)Nc1ccc(Cl)cc1,57.8*,17.6,48.8*,13.2,4.1
CCC(=O)NNC(=O)c1c(O)c2ccccc2n(CC)c1=O,50.8*,-3.2,1.9,-0.6,-1.6
Cc1ccc(NC(=O)Cn2c(C)ccc(NC(=O)Nc3cccc(C)c3)c2=O)cc1,12.8,5.4,5.1,-0.8,-5.5
O=C(Cn1c(COc2ccccc2)nc2ccccc21)Nc1cc(Cl)ccc1Cl,55.5*,11.7,26.4,5.3,3.4
CC(C)(C)C(=O)N1CCCC(Cc2cc(C(N)=O)ncn2)CC1 (stereo not drawn),-66.8,-0.4,-0.1,0.0,-1.1
CCC(C(=O)C(C)C(O)C(C)CCc1ccc(C)c(O)c1C(=O)O)C1OC(CC)(C2CCC(O)(CC)C(C)O2)CC1C (stereo not drawn),20.5,27.7,61.3*,31.8*,4.9
COc1ccc(C2/C(=C(\O)c3ccccc3)C(=O)C(=O)N2c2nc3ccc(F)cc3s2)cc1 (stereo not drawn),7.5,0.7,41.5*,19.3,-2.2
O=C(NC(Cc1ccccc1)c1nc2ccccc2[nH]1)C1CC1 (stereo not drawn),48.4*,0.3,2.7,5.3,11.5
CN1CCc2c(sc3c2c(NCc2cccnc2)nc2nnnn23)C1,39.2*,-13.2,-2.9,-44.1,-22.7
O=C(Nc1ccc(Cn2cnc(-c3nc(-c4ccccc4)no3)c2)cc1)c1ccccc1F,46.8*,16.5,21.4,9.0,11.2
O=C(Cn1c(=O)c2ccccc2n(CC(=O)Nc2ccc(F)c(Cl)c2)c1=O)NCc1ccco1,44.2*,6.8,14.9,48.7*,2.5
Cc1ccc(-n2cc(C(=O)NCCCc3ccccc3)nn2)cc1,78.4*,24.8,23.8,15.7,7.2
COc1cccc(-c2cc3n(C)c(C)c(CCC(=O)NCc4ccco4)c(=O)n3n2)c1,53.4*,-43.4,-7.2,-11.3,-1.0
NS(=O)(=O)c1ccc(NC(=O)Cn2cnc3cc([N+](=O)[O-])ccc3c2=O)cc1,55.2*,0.9,-1.7,17.8,2.5
O=C(Nc1ccccc1Cl)C1Cc2ccccc2CN1C(=O)c1ccccc1 (stereo not drawn),36.1*,-15.8,-10.2,0.8,-3.2
Cc1cccc(NC(=O)COC(=O)c2sc3cc(F)ccc3c2Cl)c1,2.5,5.5,6.1,0.0,1.6
Cc1cccc(NC(=O)CNC(=O)c2ccc(-c3noc(C4CCCC4)n3)cc2)c1C,0.4,17.8,59.3*,1.4,3.1
COc1ccc(CNC(=O)CCc2nnc3n(Cc4ccccc4Cl)c(=O)c4ccccc4n23)cc1,38.4*,7.0,14.4,33.2*,9.0
Cc1nc(NC(=O)Cn2cncn2)sc1Cc1cccc(F)c1,12.1,-4.4,1.2,7.4,0.9
CSCCC(NC(=O)COc1ccc(Cl)cc1)c1nc2ccccc2[nH]1 (stereo not drawn),-11.1,-22.3,-9.6,-21.5,-5.5
